A short description of experiment [1]: NCI Yeast Anticancer Drug Screen. Data for the rad50 strain (AID 155).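 Further: 0% = growth of vehicle-only cultures of the same strain.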 The conditions noted are these: S. cerevisiae rad50 strain growth inhibition; at 50.0 µM; active compounds read high. Summed up: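 A DNA repair-deficient yeast mutant serves as the test organism; compound-induced growth inhibition is calculated against vehicle-treated cells.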
A short description of experiment [2]: NCI Yeast Anticancer Drug Screen. Data for the mec2-1 strain (AID 157). The conditions noted are these: S. cerevisiae mec2-1 strain, at 50.0 µM, active compounds read high. The procedure, abridged: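 Strain: mec2-1 (DNA repair/cell cycle alteration). Compound exposure, then growth measured; inhibition expressed relative to vehicle.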
Experiment [3] is described as follows: NCI Yeast Anticancer Drug Screen. Data for the sgs1 mgt1 strain (AID 161).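 Further: 0% = growth of cultures given vehicle only.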 The conditions noted are these: S. cerevisiae sgs1 mgt1 strain, at 50.0 µM, active compounds read high. The procedure, abridged:
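Genetically altered yeast, compound exposure, growth inhibition relative to vehicle.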

A short description of experiment [4]: NCI Yeast Anticancer Drug Screen. Data for the cln2 rad14 strain (AID 165).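 Further: 0% = growth equal to vehicle treated cultures.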 Conditions: S. cerevisiae cln2 rad14 strain, at 50.0 µM, active compounds read high. The procedure, abridged:
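Compounds are applied to the cln2 rad14 yeast strain, and growth is then compared with that of vehicle-treated cultures to give inhibition.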

Experiment [5] can be described thus: NCI Yeast Anticancer Drug Screen. Data for the bub3 strain (AID 167). The conditions noted are these: S. cerevisiae bub3 mutant strain, at 50.0 µM, active compounds read high. The procedure, abridged: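 Inhibition values come from growth of compound-treated mutant yeast normalised to vehicle-treated controls.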
The nature of experiment [6]: NCI Yeast Anticancer Drug Screen. Data for the mlh1 rad18 strain (AID 175). Conditions: S. cerevisiae mlh1 rad18 strain growth inhibition; at 50.0 µM; active compounds read high. Summed up: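 Read-out is yeast growth inhibition, calculated against vehicle-only controls. The compound was applied to a strain engineered with DNA damage repair alterations.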

SMILES strings stand for the structures. Compounds without any hit were thinned out: in the full panel of roughly 79,000, 15% have a hit. Values without a mark were called inactive. Calls of active or inactive are those of the source. No stated cut-off is given here; in the data, active means growth inhibition above about 70%; inactive means the rest.

From PubChem BioAssay (NCI) come the findings set out here.

Regarding `N#CC(N)(C(=O)CCC(=O)Nc1cccc(Cl)c1)c1ccc(Cl)cc1` (stereo not given), the growth inhibition in experiment [1] is 1.7%; in experiment [2], 12.6%; in experiment [3], 7.7%; in experiment [4], 8.15%; in experiment [5], -2%; in experiment [6], 2.15%.

As to `O=C(O)c1ccc([N+](=O)[O-])cc1C(=O)c1cccs1`, the growth inhibition was 0.7% in experiment [1]; -7.75% in experiment [2]; 4.6% in experiment [3]; -2.35% in experiment [4]; 5.6% in experiment [5]; -0.05% in experiment [6].

Regarding `O=C(COC(=O)c1cccc([N+](=O)[O-])c1)c1ccc(Br)cc1`, the growth inhibition was 6.55% in experiment [1]; 20.3% in experiment [2]; 1.55% in experiment [3]; -16.2% in experiment [4]; 7.3% in experiment [5]; 5.8% in experiment [6].

As to `[O-][n+]1ccccc1/C=C/c1cccc[n+]1[O-]`, the growth inhibition in experiment [1] is -30.1%; in experiment [2] it was -31.1%; in experiment [3], -7.55%; in experiment [4] it was -22%; in experiment [5], -0.85%; in experiment [6] it was -18.4%.

Turning to `CCOC(=O)CCC(NC(=O)c1ccc(NCc2nc3c([nH]2)c(=O)n(C)c(=O)n3C)cc1)C(=O)OCC` (stereo not given), the growth inhibition in experiment [1] was 1.95%; in experiment [2] it was 13.3%; in experiment [3] it was 13.6%; in experiment [4] it was 2.6%; in experiment [5], -8.75%; in experiment [6] it was 14.4%.

For `CCOC(=O)C(CCc1ccc([N+](=O)[O-])cc1)(CCc1ccc([N+](=O)[O-])cc1)C(=O)OCC`, the growth inhibition in experiment [1] is -8.7%; in experiment [2], -16.1%; in experiment [3], -7.3%; in experiment [4], -29.1%; in experiment [5], -0.3%; in experiment [6], 6.15%.

On to `CN(C)CCNC(=O)c1cccc(C(C)(C)C)c1[N+](=O)[O-]`, for which the growth inhibition in experiment [1] is -11.2%; in experiment [2], -30.1%; in experiment [3] it was -18.9%; in experiment [4], 0.35%; in experiment [5] it was -19.1%; in experiment [6] it was -20%.

With `Cc1nc(N)nc(C)c1N=Nc1cc(Cl)cc(Cl)c1`, the growth inhibition is -27.1% in experiment [1]; 4.15% in experiment [2]; -2.2% in experiment [3]; -32.9% in experiment [4]; 10.2% in experiment [5]; -7.85% in experiment [6].

For the compound `O=C(CCl)Nc1ccc(SSc2ccc(NC(=O)CCl)cc2)cc1`, the growth inhibition was 33.8% in experiment [1]; 13% in experiment [2]; 47.1% in experiment [3]; 43.2% in experiment [4]; 10.1% in experiment [5]; 12.9% in experiment [6].

For `CCOC(=O)C1Cc2c(n(C3CCCCC3)c(=O)n(C)c2=O)OC1c1ccccc1` (stereo not given), the growth inhibition in experiment [1] is 14.4%; in experiment [2], -5.15%; in experiment [3], -7%; in experiment [4], 16.1%; in experiment [5], 2.55%; in experiment [6], -8.05%.

As to `CCC(C(=O)c1cccs1)C(O)(C(F)(F)F)C(F)(F)F` (stereo not given), the growth inhibition is -13.8% in experiment [1]; 4.6% in experiment [2]; -28.4% in experiment [3]; -83.2% in experiment [4]; -31.4% in experiment [5]; 22.9% in experiment [6].

As for `Cc1ccc(SCC(CF)OC(C)n2cnc3c(Cl)nc(N)nc32)cc1` (stereo not given), the growth inhibition in experiment [1] was 14.3%; in experiment [2] it was 1.05%; in experiment [3], 30.6%; in experiment [4], 39.6%; in experiment [5] it was 41.7%; in experiment [6], -36.7%.

Turning to `O=[N+]([O-])/C(C(Cl)=C(Cl)Cl)=C(\SCc1ccccc1)N1CCCCC1`, the growth inhibition in experiment [1] is -25.6%; in experiment [2] it was -8.1%; in experiment [3], 6.75%; in experiment [4], 19.4%; in experiment [5] it was 31.7%; in experiment [6], 14.6%.

For `O=S(=O)(Nc1cccc(C(F)(F)F)c1)c1ccc(F)cc1`, the growth inhibition was 6.95% in experiment [1]; 9.5% in experiment [2]; 11% in experiment [3]; 12.9% in experiment [4]; -3.5% in experiment [5]; 42.9% in experiment [6].

As for `CSc1ccc([C@@H](O)[C@H](CO)NC(=O)C(Cl)Cl)cc1`, the growth inhibition in experiment [1] is 72.9% (active); in experiment [2], 90.2% (active); in experiment [3], 88.4% (active); in experiment [4], 31.6%; in experiment [5] it was 74.1% (active); in experiment [6], 47.6%.

As for `CC1(COC(=O)C2(C)CO2)CO1` (stereo not given), the growth inhibition in experiment [1] was 28.2%; in experiment [2], 9.95%; in experiment [3], -6.1%; in experiment [4] it was 4.7%; in experiment [5], -25.2%; in experiment [6], -78.2%.

`Fc1ccc(C(=C(c2ccc(F)cc2)c2ccc(F)cc2)c2ccc(F)cc2)cc1`: the growth inhibition in experiment [1] was 45.5%; in experiment [2], -15.2%; in experiment [3], 36.9%; in experiment [4] it was 9.55%; in experiment [5], 0.1%; in experiment [6], 7%.

For the compound `O=C(c1cccc(C(F)(F)F)c1)c1ccccc1Cc1ccccc1`, the growth inhibition in experiment [1] was 3.85%; in experiment [2], 13.9%; in experiment [3] it was 12.2%; in experiment [4], -28.1%; in experiment [5], 14.2%; in experiment [6], 42%.

Take `O=C[c-]1[c-][c-][c-][c-]1.[Fe+2].[c-]1[c-][c-][cH-][c-]1`: the growth inhibition is 44% in experiment [1]; 58.5% in experiment [2]; 57.8% in experiment [3]; 49% in experiment [4]; 51.6% in experiment [5]; 14% in experiment [6].

Turning to `O=C1O/C(=C(\Br)c2ccccc2)c2ccccc21`, the growth inhibition is 52.9% in experiment [1]; -1.4% in experiment [2]; 55.2% in experiment [3]; 4.2% in experiment [4]; 29.1% in experiment [5]; 31.6% in experiment [6].
